Test in all cases: DAPPL (digital affinity profiling via proximity ligation, sequencing); 10 mM Tris-HCl pH 7.5, 50 mM NaCl, 1 mM DTT, 4% glycerol, room temperature, 30 min; GST-TFs on glutathione beads, 16-mer random dsDNA library, 0.1% formaldehyde crosslink after washing; high values mean tight binding
In one experiment the target is T1, FLI1 (Homo sapiens, UniProt Q01543 1-452).
T1 sequence: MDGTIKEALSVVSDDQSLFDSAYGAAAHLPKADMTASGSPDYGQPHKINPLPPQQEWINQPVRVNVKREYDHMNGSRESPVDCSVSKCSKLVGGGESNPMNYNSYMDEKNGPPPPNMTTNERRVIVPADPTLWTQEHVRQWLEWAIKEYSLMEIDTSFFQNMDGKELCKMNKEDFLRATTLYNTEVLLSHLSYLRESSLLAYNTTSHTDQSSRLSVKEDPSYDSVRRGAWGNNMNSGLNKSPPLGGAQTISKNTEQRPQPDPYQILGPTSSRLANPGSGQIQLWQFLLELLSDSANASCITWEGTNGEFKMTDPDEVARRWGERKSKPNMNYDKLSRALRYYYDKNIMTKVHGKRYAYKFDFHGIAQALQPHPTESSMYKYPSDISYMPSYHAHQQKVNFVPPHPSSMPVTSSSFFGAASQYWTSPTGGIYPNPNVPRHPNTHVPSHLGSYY
To be noted: protein: recombinant; tags: N-terminal GST; dsDNA, one strand shown. The gist of the method:
(§1)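 Binding signal is given per hexamer as its read frequency for a factor divided by its frequency in the tag-only sample. GST-fused human transcription factors were expressed in yeast, captured on glutathione beads, barcoded with DNA and pooled with that sample, then incubated with 200 nmole of a 16-mer random double-stranded DNA library in Tris/NaCl/DTT/glycerol buffer for 30 min at room temperature. The pools were then washed, crosslinked, proximity-ligated, amplified by PCR and sequenced on an Illumina NextSeq500.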

In a further experiment the target is T2, ELK1 (Homo sapiens, UniProt P19419 1-428).
T2 sequence: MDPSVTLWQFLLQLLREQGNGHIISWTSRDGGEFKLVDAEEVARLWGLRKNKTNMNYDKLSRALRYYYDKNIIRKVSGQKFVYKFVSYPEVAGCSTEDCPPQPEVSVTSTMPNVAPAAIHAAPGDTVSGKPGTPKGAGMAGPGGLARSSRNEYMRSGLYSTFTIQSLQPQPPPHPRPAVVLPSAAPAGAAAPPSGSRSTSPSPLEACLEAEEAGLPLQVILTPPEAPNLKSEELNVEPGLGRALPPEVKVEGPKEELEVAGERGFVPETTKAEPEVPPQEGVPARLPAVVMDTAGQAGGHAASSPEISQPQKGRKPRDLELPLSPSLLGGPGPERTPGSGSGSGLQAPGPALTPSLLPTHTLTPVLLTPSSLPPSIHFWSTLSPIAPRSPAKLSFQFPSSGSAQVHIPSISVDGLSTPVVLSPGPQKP
To be noted: protein: recombinant; tags: N-terminal GST; dsDNA, one strand shown. The method, boiled down: as §1

The target in another experiment is T3, GABPA (Homo sapiens, UniProt Q06546 1-454).
T3 sequence: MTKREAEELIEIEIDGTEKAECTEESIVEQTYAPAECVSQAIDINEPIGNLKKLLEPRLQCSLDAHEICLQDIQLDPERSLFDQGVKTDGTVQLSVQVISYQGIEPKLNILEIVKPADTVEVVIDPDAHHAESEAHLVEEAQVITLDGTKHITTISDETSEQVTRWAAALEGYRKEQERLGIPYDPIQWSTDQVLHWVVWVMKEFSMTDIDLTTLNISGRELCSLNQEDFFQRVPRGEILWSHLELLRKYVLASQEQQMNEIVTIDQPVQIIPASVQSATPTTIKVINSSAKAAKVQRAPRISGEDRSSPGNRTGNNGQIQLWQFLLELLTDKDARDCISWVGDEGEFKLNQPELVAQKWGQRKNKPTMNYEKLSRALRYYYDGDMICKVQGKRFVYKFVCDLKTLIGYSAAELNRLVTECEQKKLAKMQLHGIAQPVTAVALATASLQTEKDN
To be noted: protein: recombinant; tags: N-terminal GST; dsDNA, one strand shown. The method, boiled down:
as §1

Another experiment concerns the target T4, ERG (Homo sapiens, UniProt P11308 1-479).
T4 sequence: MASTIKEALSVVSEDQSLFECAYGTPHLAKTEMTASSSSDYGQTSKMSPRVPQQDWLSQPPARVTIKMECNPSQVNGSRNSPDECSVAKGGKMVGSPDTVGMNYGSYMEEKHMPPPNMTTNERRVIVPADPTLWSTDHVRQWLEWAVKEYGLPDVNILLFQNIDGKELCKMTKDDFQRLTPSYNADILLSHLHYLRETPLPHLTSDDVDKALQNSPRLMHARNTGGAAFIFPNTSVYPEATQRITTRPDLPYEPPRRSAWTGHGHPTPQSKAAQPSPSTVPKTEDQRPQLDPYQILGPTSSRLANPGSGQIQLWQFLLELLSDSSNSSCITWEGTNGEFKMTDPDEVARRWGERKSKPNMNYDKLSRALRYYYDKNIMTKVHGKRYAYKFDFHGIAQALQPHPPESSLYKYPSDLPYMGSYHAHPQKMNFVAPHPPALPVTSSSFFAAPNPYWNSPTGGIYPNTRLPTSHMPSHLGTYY
To be noted: protein: recombinant; tags: N-terminal GST; dsDNA, one strand shown. The method, boiled down: as §1

The target in the next experiment is ELF1 (Homo sapiens, UniProt P32519 1-619). To be noted: protein: recombinant; tags: N-terminal GST; dsDNA, one strand shown. The gist of the method: as §1
The target of another experiment is T5, EHF (Homo sapiens, UniProt Q9NZC4 1-300).
T5 sequence: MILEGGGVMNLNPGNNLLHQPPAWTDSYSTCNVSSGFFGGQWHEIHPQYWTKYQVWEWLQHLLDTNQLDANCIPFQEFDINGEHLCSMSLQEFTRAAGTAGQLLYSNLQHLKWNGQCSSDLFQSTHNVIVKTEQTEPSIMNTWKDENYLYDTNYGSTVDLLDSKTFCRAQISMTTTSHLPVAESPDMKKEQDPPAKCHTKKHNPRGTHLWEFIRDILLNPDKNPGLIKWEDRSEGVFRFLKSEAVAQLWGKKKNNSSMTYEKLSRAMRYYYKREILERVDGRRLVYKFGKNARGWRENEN
To be noted: protein: recombinant; tags: N-terminal GST; dsDNA, one strand shown. The gist of the method: as §1

The target of another experiment is SPI1 (Homo sapiens, UniProt P17947 1-270). The conditions noted are these: protein: recombinant; tags: N-terminal GST; dsDNA, one strand shown. The gist of the method:
as §1

Another experiment has as its target SPIB (Homo sapiens, UniProt Q01892 1-262). To be noted: protein: recombinant; tags: N-terminal GST; dsDNA, one strand shown. The method, boiled down: as §1
The target in a further experiment is T6, ELK3 (Homo sapiens, UniProt P41970 1-407).
T6 sequence: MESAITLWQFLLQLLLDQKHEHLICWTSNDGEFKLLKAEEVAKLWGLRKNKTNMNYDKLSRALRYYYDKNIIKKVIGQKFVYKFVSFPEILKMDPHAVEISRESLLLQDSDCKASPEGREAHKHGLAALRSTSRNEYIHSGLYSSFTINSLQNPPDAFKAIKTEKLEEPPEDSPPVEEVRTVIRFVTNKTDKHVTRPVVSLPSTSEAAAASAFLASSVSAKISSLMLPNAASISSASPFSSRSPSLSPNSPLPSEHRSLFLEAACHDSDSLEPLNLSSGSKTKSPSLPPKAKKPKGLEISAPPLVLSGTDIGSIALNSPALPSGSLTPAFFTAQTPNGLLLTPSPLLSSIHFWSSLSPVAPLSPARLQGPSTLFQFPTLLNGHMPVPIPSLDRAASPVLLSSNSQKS
To be noted: protein: recombinant; tags: N-terminal GST; dsDNA, one strand shown. The method, boiled down:
as §1

A further experiment deals with T7, FEV (Homo sapiens, UniProt Q99581 1-238).
T7 sequence: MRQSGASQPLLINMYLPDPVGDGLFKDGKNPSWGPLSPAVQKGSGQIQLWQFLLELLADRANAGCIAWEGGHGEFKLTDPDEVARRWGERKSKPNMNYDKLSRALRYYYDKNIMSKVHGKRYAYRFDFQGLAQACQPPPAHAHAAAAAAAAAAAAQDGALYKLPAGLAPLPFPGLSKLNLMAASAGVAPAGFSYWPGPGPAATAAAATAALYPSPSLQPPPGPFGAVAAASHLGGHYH
The conditions noted are these: protein: recombinant; tags: N-terminal GST; dsDNA, one strand shown. The method, boiled down: as §1

A further experiment has as its target ETV5 (Homo sapiens, UniProt P41161 1-510). The conditions noted are these: protein: recombinant; tags: N-terminal GST; dsDNA, one strand shown. The gist of the method:
as §1

The target of another experiment is HSF1 (Homo sapiens, UniProt Q00613 1-529). To be noted: protein: recombinant; tags: N-terminal GST; chain copies: 3; dsDNA, one strand shown. The method, boiled down:
as §1

The next experiment deals with T8, SPIC (Homo sapiens, UniProt Q8N5J4 1-248).
T8 sequence: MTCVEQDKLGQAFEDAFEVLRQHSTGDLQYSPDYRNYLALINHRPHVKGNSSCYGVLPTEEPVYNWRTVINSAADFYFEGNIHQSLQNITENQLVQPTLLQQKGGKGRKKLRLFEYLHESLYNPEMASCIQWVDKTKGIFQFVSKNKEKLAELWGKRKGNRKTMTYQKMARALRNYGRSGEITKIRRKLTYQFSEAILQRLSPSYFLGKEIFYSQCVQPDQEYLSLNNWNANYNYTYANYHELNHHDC
To be noted: protein: recombinant; tags: N-terminal GST; dsDNA, one strand shown. The gist of the method: as §1

The target of a further experiment is ELF4 (Homo sapiens, UniProt Q99607 1-663). To be noted: protein: recombinant; tags: N-terminal GST; dsDNA, one strand shown. The method, boiled down:
as §1

The target in a further experiment is T9, ELK4 (Homo sapiens, UniProt P28324-2 1-405).
T9 sequence: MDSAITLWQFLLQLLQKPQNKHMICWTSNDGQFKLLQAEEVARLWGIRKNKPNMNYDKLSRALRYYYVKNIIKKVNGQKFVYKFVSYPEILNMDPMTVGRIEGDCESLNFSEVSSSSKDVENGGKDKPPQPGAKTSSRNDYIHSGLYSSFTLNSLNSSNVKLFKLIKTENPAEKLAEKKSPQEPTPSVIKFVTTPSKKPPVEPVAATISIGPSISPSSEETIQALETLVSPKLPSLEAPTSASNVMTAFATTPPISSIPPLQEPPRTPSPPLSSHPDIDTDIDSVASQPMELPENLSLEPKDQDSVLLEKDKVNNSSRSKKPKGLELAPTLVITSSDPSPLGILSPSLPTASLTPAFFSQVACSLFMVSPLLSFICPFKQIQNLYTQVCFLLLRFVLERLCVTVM
The conditions noted are these: protein: recombinant; tags: N-terminal GST; dsDNA, one strand shown. The gist of the method:
as §1

The target of a further experiment is T10, ETV2 (Homo sapiens, UniProt O00321 1-342).
T10 sequence: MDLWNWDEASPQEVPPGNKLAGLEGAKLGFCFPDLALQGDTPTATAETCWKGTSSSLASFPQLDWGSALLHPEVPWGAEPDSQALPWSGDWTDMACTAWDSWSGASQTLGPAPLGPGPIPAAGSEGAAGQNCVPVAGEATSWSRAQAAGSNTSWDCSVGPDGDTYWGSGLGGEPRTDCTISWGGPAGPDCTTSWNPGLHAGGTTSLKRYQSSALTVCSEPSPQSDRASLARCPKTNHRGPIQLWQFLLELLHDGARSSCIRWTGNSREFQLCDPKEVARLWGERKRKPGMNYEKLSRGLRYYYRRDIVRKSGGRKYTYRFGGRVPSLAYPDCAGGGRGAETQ
The conditions noted are these: protein: recombinant; tags: N-terminal GST; dsDNA, one strand shown. The gist of the method:
as §1

The target of the next experiment is T11, ELF3 (Homo sapiens, UniProt P78545 1-371).
T11 sequence: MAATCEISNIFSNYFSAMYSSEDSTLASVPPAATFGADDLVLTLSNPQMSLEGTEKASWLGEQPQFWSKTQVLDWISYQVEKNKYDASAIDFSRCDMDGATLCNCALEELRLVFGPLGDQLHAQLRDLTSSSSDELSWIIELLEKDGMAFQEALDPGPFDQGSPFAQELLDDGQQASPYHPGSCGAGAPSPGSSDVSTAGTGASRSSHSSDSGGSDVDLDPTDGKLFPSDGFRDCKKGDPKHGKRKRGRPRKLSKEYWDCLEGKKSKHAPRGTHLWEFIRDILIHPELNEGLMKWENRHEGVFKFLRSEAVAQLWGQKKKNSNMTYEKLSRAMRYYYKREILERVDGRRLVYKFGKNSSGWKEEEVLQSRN
To be noted: protein: recombinant; tags: N-terminal GST; dsDNA, one strand shown. The method, boiled down: as §1

The target of a further experiment is CRX (Homo sapiens, UniProt O43186 1-299). To be noted: protein: recombinant; tags: N-terminal GST; dsDNA, one strand shown. The method, boiled down:
as §1

The target in the next experiment is ETV1 (Homo sapiens, UniProt P50549 1-477). The conditions noted are these: protein: recombinant; tags: N-terminal GST; dsDNA, one strand shown. The method, boiled down:
as §1

Sequence of ELF4 (Q99607 whole entry): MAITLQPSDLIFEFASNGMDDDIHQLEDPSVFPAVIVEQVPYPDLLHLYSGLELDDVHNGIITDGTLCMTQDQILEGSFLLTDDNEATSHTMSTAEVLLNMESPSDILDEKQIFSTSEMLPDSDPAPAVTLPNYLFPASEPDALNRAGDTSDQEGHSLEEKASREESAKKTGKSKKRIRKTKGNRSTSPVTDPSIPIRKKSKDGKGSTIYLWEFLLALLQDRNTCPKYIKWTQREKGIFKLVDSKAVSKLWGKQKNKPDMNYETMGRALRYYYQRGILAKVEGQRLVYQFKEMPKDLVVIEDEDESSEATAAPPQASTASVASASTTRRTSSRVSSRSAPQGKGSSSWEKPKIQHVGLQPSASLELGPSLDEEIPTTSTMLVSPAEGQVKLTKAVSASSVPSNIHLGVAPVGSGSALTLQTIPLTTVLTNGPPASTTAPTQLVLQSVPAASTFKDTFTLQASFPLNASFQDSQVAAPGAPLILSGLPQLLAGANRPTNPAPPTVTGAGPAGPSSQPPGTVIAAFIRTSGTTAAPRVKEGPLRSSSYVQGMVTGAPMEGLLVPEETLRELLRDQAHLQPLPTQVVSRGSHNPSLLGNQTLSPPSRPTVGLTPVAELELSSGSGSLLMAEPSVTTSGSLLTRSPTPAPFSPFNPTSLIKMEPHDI
Sequence of SPIB (Q01892 whole entry): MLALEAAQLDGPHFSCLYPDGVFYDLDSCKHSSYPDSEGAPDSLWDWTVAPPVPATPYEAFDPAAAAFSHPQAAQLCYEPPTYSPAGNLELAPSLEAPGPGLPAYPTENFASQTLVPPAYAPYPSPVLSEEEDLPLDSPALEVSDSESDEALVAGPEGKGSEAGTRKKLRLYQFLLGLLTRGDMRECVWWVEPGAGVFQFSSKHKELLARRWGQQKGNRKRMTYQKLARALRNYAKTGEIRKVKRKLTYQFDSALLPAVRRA
Sequence of ETV5 (P41161 whole entry): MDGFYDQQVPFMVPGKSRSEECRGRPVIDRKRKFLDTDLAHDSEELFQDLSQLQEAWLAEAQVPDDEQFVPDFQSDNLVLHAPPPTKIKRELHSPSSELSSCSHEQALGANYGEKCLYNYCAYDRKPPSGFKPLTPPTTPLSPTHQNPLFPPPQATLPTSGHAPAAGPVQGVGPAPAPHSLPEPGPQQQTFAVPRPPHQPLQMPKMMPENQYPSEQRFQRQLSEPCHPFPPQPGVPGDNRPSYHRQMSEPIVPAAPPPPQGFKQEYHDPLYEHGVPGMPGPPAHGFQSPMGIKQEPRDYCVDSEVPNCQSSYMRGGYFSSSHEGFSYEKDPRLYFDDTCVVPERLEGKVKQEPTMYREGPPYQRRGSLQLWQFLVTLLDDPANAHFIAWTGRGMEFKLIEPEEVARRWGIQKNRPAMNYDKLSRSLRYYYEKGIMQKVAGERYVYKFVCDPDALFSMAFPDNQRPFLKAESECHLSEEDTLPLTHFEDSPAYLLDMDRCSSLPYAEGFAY
Sequence of ELF1 (P32519 whole entry): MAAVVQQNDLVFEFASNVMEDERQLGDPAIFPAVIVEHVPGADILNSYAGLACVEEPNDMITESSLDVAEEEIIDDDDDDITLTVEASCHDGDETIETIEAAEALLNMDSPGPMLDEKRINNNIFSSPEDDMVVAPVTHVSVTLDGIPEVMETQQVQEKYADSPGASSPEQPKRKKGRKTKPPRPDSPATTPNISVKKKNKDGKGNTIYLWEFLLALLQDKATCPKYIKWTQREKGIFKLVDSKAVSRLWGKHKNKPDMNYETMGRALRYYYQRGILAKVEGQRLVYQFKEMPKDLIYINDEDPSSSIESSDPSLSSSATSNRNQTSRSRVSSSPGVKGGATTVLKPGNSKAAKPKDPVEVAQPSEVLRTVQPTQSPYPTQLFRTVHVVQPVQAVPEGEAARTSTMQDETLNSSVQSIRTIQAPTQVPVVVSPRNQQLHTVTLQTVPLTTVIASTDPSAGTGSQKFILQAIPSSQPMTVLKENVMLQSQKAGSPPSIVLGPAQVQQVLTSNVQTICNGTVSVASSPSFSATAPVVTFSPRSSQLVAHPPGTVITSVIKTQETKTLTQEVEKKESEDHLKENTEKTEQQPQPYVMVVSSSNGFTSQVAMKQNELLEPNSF
Sequence of ETV1 (P50549 whole entry): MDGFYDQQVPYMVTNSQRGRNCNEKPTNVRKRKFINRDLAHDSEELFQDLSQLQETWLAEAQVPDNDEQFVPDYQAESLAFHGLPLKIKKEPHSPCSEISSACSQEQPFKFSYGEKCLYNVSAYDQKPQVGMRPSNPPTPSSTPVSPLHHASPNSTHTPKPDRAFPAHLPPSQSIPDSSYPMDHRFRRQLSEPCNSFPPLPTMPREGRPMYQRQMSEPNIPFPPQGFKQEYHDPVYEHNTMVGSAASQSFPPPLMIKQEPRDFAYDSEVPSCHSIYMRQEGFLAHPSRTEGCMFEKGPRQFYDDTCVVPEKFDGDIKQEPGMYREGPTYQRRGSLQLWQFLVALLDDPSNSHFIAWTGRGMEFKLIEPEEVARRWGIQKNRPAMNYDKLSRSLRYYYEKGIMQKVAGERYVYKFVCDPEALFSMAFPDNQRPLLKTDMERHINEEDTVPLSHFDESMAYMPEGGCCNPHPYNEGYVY
Sequence of CRX (O43186 whole entry): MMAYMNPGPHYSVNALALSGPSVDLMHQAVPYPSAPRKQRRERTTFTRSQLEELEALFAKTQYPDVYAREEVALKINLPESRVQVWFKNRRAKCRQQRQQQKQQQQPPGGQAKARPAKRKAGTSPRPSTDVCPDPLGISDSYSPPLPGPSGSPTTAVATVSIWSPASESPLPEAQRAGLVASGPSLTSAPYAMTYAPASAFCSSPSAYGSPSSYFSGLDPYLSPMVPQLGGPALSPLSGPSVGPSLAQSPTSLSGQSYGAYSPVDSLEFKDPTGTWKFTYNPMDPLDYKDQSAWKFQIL
Sequence of HSF1 (Q00613 whole entry): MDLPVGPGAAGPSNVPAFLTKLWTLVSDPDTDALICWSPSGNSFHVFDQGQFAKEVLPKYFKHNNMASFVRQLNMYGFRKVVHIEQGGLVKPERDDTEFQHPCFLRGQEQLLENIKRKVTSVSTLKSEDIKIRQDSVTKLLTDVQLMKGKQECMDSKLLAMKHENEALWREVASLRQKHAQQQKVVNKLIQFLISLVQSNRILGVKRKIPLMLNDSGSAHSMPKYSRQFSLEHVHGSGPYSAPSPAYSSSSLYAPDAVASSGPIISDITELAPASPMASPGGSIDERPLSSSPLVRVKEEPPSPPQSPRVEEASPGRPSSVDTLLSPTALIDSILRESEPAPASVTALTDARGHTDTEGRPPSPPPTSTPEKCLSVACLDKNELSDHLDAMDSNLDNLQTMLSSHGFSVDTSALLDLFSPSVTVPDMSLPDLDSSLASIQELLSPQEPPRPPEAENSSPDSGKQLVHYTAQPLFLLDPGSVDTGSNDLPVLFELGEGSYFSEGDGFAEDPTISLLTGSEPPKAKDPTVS

Turning to AATTCA, the binding signal was 1.29 fold enrichment (6-mer frequency, TF over GST control) in the experiment with FLI1; 1.23 fold enrichment (6-mer frequency, TF over GST control) with ELK1; 1.35 fold enrichment (6-mer frequency, TF over GST control) in the experiment with GABPA; 1.33 fold enrichment (6-mer frequency, TF over GST control) with ERG; 1.31 fold enrichment (6-mer frequency, TF over GST control) in the experiment with ELF1; 1.27 fold enrichment (6-mer frequency, TF over GST control) with EHF. The binding signal was 1.29 fold enrichment (6-mer frequency, TF over GST control) with SPI1; 1.33 fold enrichment (6-mer frequency, TF over GST control) with SPIB; 1.47 fold enrichment (6-mer frequency, TF over GST control) with ELK3; 1.24 fold enrichment (6-mer frequency, TF over GST control) with FEV; 1.34 fold enrichment (6-mer frequency, TF over GST control) with ETV5; 1.34 fold enrichment (6-mer frequency, TF over GST control) with HSF1. For the same sequence, the binding signal was 1.32 fold enrichment (6-mer frequency, TF over GST control) with SPIC; 1.33 fold enrichment (6-mer frequency, TF over GST control) with ELF4; 1.26 fold enrichment (6-mer frequency, TF over GST control) with ELK4; 1.36 fold enrichment (6-mer frequency, TF over GST control) in the experiment with ETV2; 1.35 fold enrichment (6-mer frequency, TF over GST control) with ELF3; 1.39 fold enrichment (6-mer frequency, TF over GST control) in the experiment with CRX. In addition, in the experiment with ETV1, the binding signal is 1.23 fold enrichment (6-mer frequency, TF over GST control).

Values taken from publication PMC7862700, “An all-to-all approach to the identification of sequence-specific readers for epigenetic DNA modifications on cytosine”.
